{
  "source": "ChEMBL document CHEMBL3988442",
  "about": "“University of Dundee, Small-Polar-MMV Screening Library” (2021)",
  "note": "About 13,000 (27%) of roughly 48,000 compounds showed an effect of 50% or more. The list shows a part of the results.",
  "data": [
    {"test_system": "Wolbachia pipientis", "assay": "Anti-Wolbachia Cell-Based Screen", "type": "functional", "design": "scale not given: in the data most compounds retested in dose-response had high values", "conditions": "5 µM", "units": {"Percent Effect": "%"}, "values": [
      {"compound": "O=C(O)C1c2nc[nH]c2CCN1Cc1cc(-c2ccccc2)no1", "note": "(centres undefined)", "Percent Effect": -8.907},
      {"compound": "CN(CC(O)C1CC1)C(=O)c1ccc(-c2nc(C3CC3)no2)cc1", "note": "(centres undefined)", "Percent Effect": 4.636},
      {"compound": "Cc1cc(C)n(CC2CCCN2CC(=O)N(C)Cc2cnn(C)c2)n1", "note": "(centres undefined)", "Percent Effect": 3.257},
      {"compound": "COc1ccccc1CCN[C@@H]1c2ccccc2C2(CCNCC2)[C@H]1O", "Percent Effect": -1.43},
      {"compound": "CNCC[C@H]1CC(C)(C)Oc2ccc(OC)cc21", "Percent Effect": 108.6},
      {"compound": "COc1ccc(C(O)CN2CC(n3cc(C)cn3)C2)cc1", "note": "(centres undefined)", "Percent Effect": -26.31},
      {"compound": "CS(=O)(=O)N1CCC(c2nccn2Cc2ccccn2)CC1", "Percent Effect": 3.46},
      {"compound": "CC(=O)N1CCOC2(CCCN(C(=O)CCN3CCCCC3)C2)C1", "note": "(centres undefined)", "Percent Effect": -17.75},
      {"compound": "CCc1nc(CNC(=O)c2ccc(C(C)N3CCCCC3)o2)cc(=O)[nH]1", "note": "(centres undefined)", "Percent Effect": -0.08952},
      {"compound": "CCc1nn(C)c(Cl)c1CN1CCCC2(C1)CN(C)C(=O)O2", "note": "(centres undefined)", "Percent Effect": 101.8},
      {"compound": "NC(=O)CN1CCC(c2cccc(Oc3ccccc3)n2)CC1", "Percent Effect": 173},
      {"compound": "O=C1COc2c(cccc2C(=O)N2CCCCC2Cn2cccn2)N1", "note": "(centres undefined)", "Percent Effect": -1.784},
      {"compound": "CCc1nccn1C1CCCN(C(=O)c2cc[nH]n2)C1", "note": "(centres undefined)", "Percent Effect": 5.506},
      {"compound": "CNC(=O)[C@@H](C1CCCCC1)N1CCC[C@H]1C(=O)NCCN1CCCC1.Cl.Cl", "Percent Effect": 1.393},
      {"compound": "COCC1CN(C(=O)c2ccccn2)Cc2nccn2C1", "note": "(centres undefined)", "Percent Effect": 101.9},
      {"compound": "CCN1CCN2CCCN(S(=O)(=O)c3cccc(F)c3)C2C1=O", "note": "(centres undefined)", "Percent Effect": 4.508},
      {"compound": "Cc1cc(N2CCC(O)(C(=O)O)CC2)nc2ccccc12", "Percent Effect": -10.2},
      {"compound": "Cn1cc(CN2CCc3onc(COc4cccnc4)c3C2)cn1.O=C(O)C(F)(F)F.O=C(O)C(F)(F)F", "Percent Effect": -7.028},
      {"compound": "O=C(O)C(F)(F)F.O=C([C@H]1CC[C@@H]2[C@@H](CCN2C2CCCCC2)O1)N1CCOCC1", "Percent Effect": 120.9},
      {"compound": "Cc1nccn1C1(C(=O)O)CCN(Cc2ccc3c(c2)OCCO3)CC1", "Percent Effect": -9.809},
      {"compound": "CC(=O)N1CCN([C@@H]2CCC[C@@H](N(C)C(=O)C3CC3)[C@H]2O)CC1", "Percent Effect": 98.54},
      {"compound": "C=C(C)COc1cccc(CNC(CC(C)C)c2ncnn2C)c1", "note": "(centres undefined)", "Percent Effect": -17.42},
      {"compound": "CCN1CCCC(c2c(-c3ccccc3)ncn2Cc2csc(N)n2)C1", "note": "(centres undefined)", "Percent Effect": 4.265},
      {"compound": "Cc1nc2c(c(C)c1CC(=O)NCc1cccc(C#N)c1)c(=O)[nH]n2C", "Percent Effect": 1.091},
      {"compound": "OCCOCCN1CCCC1c1nc2cc(F)ccc2[nH]1", "note": "(centres undefined)", "Percent Effect": -0.6121},
      {"compound": "COCCN(C(=O)c1ccc(OC)cc1)c1ccc(C#N)cc1", "Percent Effect": 3.07},
      {"compound": "Cc1noc(C(C)C)c1C(=O)NCC(c1ccccc1)N(C)C", "note": "(centres undefined)", "Percent Effect": 108.3},
      {"compound": "CCC(CO)N(Cc1ccco1)C(=O)c1cccc(C)c1O", "note": "(centres undefined)", "Percent Effect": -5.185},
      {"compound": "Cn1ccnc1C1CCCN(C(=O)c2cc(F)cc(F)c2)C1", "note": "(centres undefined)", "Percent Effect": 106.9},
      {"compound": "CCN1CCCC1CN(Cc1ccon1)CC1CCN(CCOC)CC1", "note": "(centres undefined)", "Percent Effect": 1.475},
      {"compound": "Cc1ccc(CN2C[C@H]3C[C@H](C(=O)NCc4cccnc4)[C@@H](C2)O3)o1", "Percent Effect": -11.22},
      {"compound": "CC(=O)Nc1ccc(CNC2COc3c2ccc(C)c3C)cc1", "note": "(centres undefined)", "Percent Effect": -7.711},
      {"compound": "Cc1cccc(CN2CCN(C(=O)c3cc(C4CC4)[nH]n3)CC2)c1", "Percent Effect": 106.2},
      {"compound": "CCOc1cc(C)nc(N2CCN(C(=O)c3cc(Cl)c[nH]3)CC2)n1", "Percent Effect": 4.417},
      {"compound": "CN1CCOCC12CCN(C(=O)C1CCC1)CC2.O=C(O)C(F)(F)F", "Percent Effect": 137.1},
      {"compound": "CCc1ccc(C(NC(=O)CCS(C)(=O)=O)C(C)(C)C)o1", "note": "(centres undefined)", "Percent Effect": 18.74},
      {"compound": "COCC(=O)N1CCN(C)CC(Cc2cc(N(C)C)ncn2)C1", "note": "(centres undefined)", "Percent Effect": 95.35},
      {"compound": "CC(C)[C@H]1CN(S(C)(=O)=O)C[C@@H]1NC(=O)c1ccnc(N)c1", "Percent Effect": -108.5},
      {"compound": "C=C(C)CN1CCC(c2n[nH]c(C3CC3)n2)CC1", "Percent Effect": -34.27},
      {"compound": "Cc1ccc(S(=O)(=O)N(C)c2ccsc2C(=O)NCC(C)C)cc1", "Percent Effect": 110.5},
      {"compound": "CCc1cnc(CN(C(C)=O)C2CCN(CCc3ccccc3)C2)o1", "note": "(centres undefined)", "Percent Effect": 104.1},
      {"compound": "CC1(C)OCC(CNC(=O)c2cnn(-c3ccc(Cl)cc3)c2N)O1", "note": "(centres undefined)", "Percent Effect": -2.312},
      {"compound": "Cc1cc2n(n1)CC(CNC1CCN(c3ccc(F)cc3)CC1)CN2", "note": "(centres undefined)", "Percent Effect": 8.147},
      {"compound": "O=C(c1ccc[nH]1)N1CCC2(CC1)C(=O)Nc1ccccc12", "Percent Effect": -2.806},
      {"compound": "CN1CC2(CCN(Cc3cccc(C#N)c3)CC2)CC1=O", "Percent Effect": 2.767},
      {"compound": "CCNC(=O)c1nnc2ccc(N3CCOCC3)cc2n1", "Percent Effect": 17.66},
      {"compound": "O=C(c1ccnnc1)N1C[C@@H]2CC[C@H](Oc3cccc(F)c3)[C@@H]2C1", "Percent Effect": -13.73},
      {"compound": "CC(CC(F)(F)F)NCc1ccccc1-n1ccnc1", "note": "(centres undefined)", "Percent Effect": 3.95},
      {"compound": "COC(=O)CCCNC(=O)Nc1ccccc1OC", "Percent Effect": -0.6444},
      {"compound": "COc1ccc(CN2CCCn3nnc(COCC4CC4)c3C2)cc1.O=C(O)C(F)(F)F", "Percent Effect": -11.72},
      {"compound": "CN(CCc1ccccc1)c1cnn(CC(=O)N2CCOCC2)c(=O)c1", "Percent Effect": 17.19},
      {"compound": "Cc1cc(CN2CCN(C(C)c3nc(C4CC4)no3)CC2)no1", "note": "(centres undefined)", "Percent Effect": 2.927},
      {"compound": "c1ccc(CN2CCN(Cc3cnc(C4CCCCO4)nc3)CC2)cc1", "note": "(centres undefined)", "Percent Effect": 181.4},
      {"compound": "CN1CCC(c2cccc(-c3cccc(C(=O)O)c3)n2)CC1", "Percent Effect": 172.2},
      {"compound": "Cc1ccc2cc(CN(C)Cc3ccccn3)c(=O)[nH]c2c1", "Percent Effect": 3.618},
      {"compound": "Cc1ccc(CN2CC[C@H]3OCC[C@@H](C(=O)NCC4CC4)[C@@H]3C2)o1", "Percent Effect": -3.1},
      {"compound": "O=C(c1cccc(CNC/C=C/c2ccccc2)c1)N1CCCC1", "Percent Effect": -7.138},
      {"compound": "Cc1cc(CNC(=O)NC(C)c2ccccc2)no1", "note": "(centres undefined)", "Percent Effect": -4.939},
      {"compound": "CC(C)(C#N)CCCS(=O)(=O)c1nccn1-c1cccc(F)c1", "Percent Effect": -8.679}
    ]}
  ]
}
